About 870 (72%) of roughly 1,200 compounds were called active. Another 3% or so got no clear call; they are omitted.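 How the source made its calls: active means every test run fits a falling curve whose half-maximal concentration is at most twice the top valid dose; inconclusive means runs disagree, or flat 30 to 70% inhibition, or poor fit; inactive means every run inactive: flat, rising or weaker potency.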 So high a share suggests a set chosen from earlier hits. Not all results are given here. Potency and affinity values are given separately.
Test: ZM109 Env clade C HIV-1 fusion inhibitors, dose response, HeLa effector, CEM target cells, luciferase, cherry-pick (AID 652058);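 further: 0% = neutral control wells and -100% = maraviroc 300 nM wells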
Conditions: HeLa Env/CEM cell fusion, 16-24 h; series mostly up to 35 µM; activity change, negative = inhibition: at the top concentration

Activity change, negative = inhibition, inactive:
Cc1[nH]c2ccccc2c1/C=N\NC(=O)c1ccccc1Cl 39.8%
COc1ccc(CCNC(=O)C2CCCN(Cc3nc(-c4cccc(Cl)c4)oc3C)C2)cc1OC (centres undefined) -35.4%
O=C(NCc1cccc(F)c1)[C@@H]1[C@@H](CO)[C@@H]2Cn3c(ccc(-c4cccnc4)c3=O)[C@H]1N2CC1CC1 -17.1%
N#C[C@@H]1[C@H](c2ccc(-c3ccccc3F)cc2)[C@@H](CO)N1C(=O)Cc1ccccc1 -31.2%
CCCNC(=O)N1[C@H](C#N)[C@H](c2ccc(-c3cccc(OC)c3)cc2)[C@@H]1CO 127%
S=c1nc[nH]c2c1[nH]c1ccc(Cl)cc12 77%
Cc1cc(C(=O)CN2C(=O)c3ccccc3S2(=O)=O)c(C)n1C(C)C -55.3%
Cc1onc(-c2ccccc2)c1C(=O)NC(=S)NNC(=O)c1ccc(O)cc1 41%
Cc1onc(-c2ccccc2)c1C(=O)Nc1ccc(Br)cc1Cl -20.5%
CCS(=O)(=O)Nc1ccc2c(c1)C(=O)N(C)C[C@H](OC)[C@@H](C)CN(C(=O)C1CCC1)[C@H](C)CO2 101%
CO[C@@H]1CN(C)C(=O)c2ccc(NS(C)(=O)=O)cc2OC[C@@H](C)N(C(=O)C2CCCCC2)C[C@H]1C 135%
CO[C@H]1CN(C)C(=O)c2cc(NC(=O)C3CCOCC3)ccc2OC[C@H](C)N(Cc2nccs2)C[C@H]1C -16.3%
CO[C@@H]1CN(C)C(=O)c2cc(NS(=O)(=O)c3ccc(C)cc3)ccc2OC[C@H](C)N(C(=O)NC(C)C)C[C@@H]1C 59.6%
COc1ccc(S(=O)(=O)NC[C@@H]2CC[C@H]3[C@H](CN3Cc3cc(F)ccc3F)O2)cc1 19.1%
CCCC(=O)Nc1ccc2c(c1)OC[C@@H](C)N(C(=O)CN(C)C)C[C@H](C)[C@@H](OC)CN(C)C2=O -17.8%
CCCC(=O)Nc1ccc2c(c1)C(=O)N(C)C[C@@H](OC)[C@@H](C)CN(Cc1nccs1)[C@@H](C)CO2 1.12%
CCC(=O)Nc1ccc2c(c1)C(=O)N(C)C[C@@H](OC)[C@H](C)CN(C(=O)CC)[C@@H](C)CO2 55.8%
Clc1ccc2c(c1)C1=C(C(c3ccncc3)O2)C(c2ccc(Br)cc2)n2ncnc2N1 (centres undefined) 36.6%
COc1ccc(CC(=O)Nc2cccc(S(=O)(=O)N3CCCCCC3)c2)cc1OC -2.63% [at 16 µM]
CC1CCCC(C)N1CCCNC(=O)c1nn(C)c2c1CSc1ccccc1-2 (centres undefined) 20.6%
CN1C(=O)C2(c3ccccc31)N(C)CC(c1ccccc1)C21SC(=S)N(Cc2ccco2)C1=O (centres undefined) 6.82%
O=C(Nc1ccc(S(=O)(=O)N2CCCC2)cc1)c1ccc(CN2CCOCC2)cc1 -10.5%
CCN(CC)c1ccc(/C=N/N2C(C)CCCC2C)c(O)c1 (centres undefined) 35.2%
Nc1nonc1C(=O)NCCNCc1cc(Br)ccc1OCc1ccccc1F -2.3%
Cn1c(SCc2nc(-c3ccc(Cl)cc3)no2)nnc1-c1cccs1 -18.2%
O=C(COC(=O)c1cc(S(=O)(=O)N2CCOCC2)ccc1O)NCc1ccc2c(c1)OCO2 2.67%
Cc1ccc(COC(=O)c2cc(S(=O)(=O)N3CCCCC3)ccc2N2CCOCC2)cc1 47%
CCNC1CCC(Nc2ccnc3cc(Cl)ccc23)CC1 (centres undefined) -13.6%
CCC(C)NS(=O)(=O)c1ccc(S(=O)(=O)N2CCCC3(CCCCC3)C2)cc1 (centres undefined) -47.6%
CC(=O)Nc1ccc(NC(=O)CN(c2ccc(C34CC5CC(CC(C5)C3)C4)cc2)S(C)(=O)=O)cc1 197%
CC(CCc1ccco1)NC(=O)CCc1nnc2ccc(NCc3ccccc3Cl)nn12 (centres undefined) 147%
CCOc1ccccc1CNc1ncnc2ccc(-c3c(C)noc3C)cc12 -26.9%
OCC[C@@H]1C[C@@H](O)[C@H](O)[C@]2(OCc3ccccc32)O1 -30.9%
Cc1ccc2c(c1)c1c3n2CCN(CCC#N)C3CCC1 (centres undefined) 72.5%
COc1ccccc1S(=O)(=O)n1cc(Cc2ccccc2)c(N)n1 2.38%
COc1ccc(/C(C)=N/NC(=O)c2cccc(S(=O)(=O)N3CCCC3)c2)c(O)c1 -36.4% [at 16 µM]
CCCCCn1c(C(C)NC(=O)CCC)nc2ccccc21 (centres undefined) -31%
COc1ccc(C(O)c2nc3ccccc3n2C)cc1OC (centres undefined) -23.7%
C=CCNc1nc2c(c(=O)n(C)c(=O)n2C)n1CCCCCC 155%
CCc1nc2ccccc2c(C(=O)OCC(=O)Nc2cccc(S(=O)(=O)N3CCOCC3)c2)c1C 168%
Cc1cc2c3c(c1)C1(SCC(=O)N1c1ccc(F)cc1)C(=O)N3C(C)(C)CC2C (centres undefined) -68.3% [at 15 µM]
Nc1cc2c(cc1Br)[nH]c(=O)c1ccccc12 -25.2%
CCc1nnc(NC(=O)[C@@H](NC(=O)c2cccc(S(=O)(=O)N(CC)CC)c2)C(C)C)s1 39.5%
COc1ccc(N2CCN(C(=O)C3CCC(Cn4c(=S)[nH]c5ccccc5c4=O)CC3)CC2)cc1 (centres undefined) -44.6%
Fc1ccc(-n2nnnc2-c2cnc(-c3cccs3)nc2C(F)(F)F)cc1 91% [at 16 µM]
O=C(N/N=C/c1ccc(-n2ccnc2)cc1)c1cccs1 73.5%
Cc1ccc2c(c1)c1c3n2CCN(CC(N)=O)C3CCC1 (centres undefined) 81.6%
COc1ccc2[nH]c3c(N4CCC(O)(c5cccc(C(F)(F)F)c5)CC4)ncnc3c2c1 -82.8%
CCOC(=O)C(C)Oc1cccc2c(=O)n(CC(=O)NCCc3ccc(OC)c(OC)c3)ccc12 (centres undefined) -38.6%
CC1(C(=O)NCc2ccc3c(c2)OCO3)CCN1Cc1csc2ccccc12 (centres undefined) -13.3%
COc1ccc(NS(=O)(=O)c2ccc3c(c2)OCCO3)cc1OC -10.5%
COc1ccc(NS(=O)(=O)c2cccc(C(=O)NNC(=O)CNC(=O)c3ccc(C)cc3)c2)cc1 35.8%
O=C(Cc1ccc(Cl)cc1Cl)Nc1ccncc1 -15.2%
COc1ccc(/C=C/c2nc(S(=O)(=O)c3ccccc3)c(NCCCN(C)C)o2)cc1OC -36.4% [at 16 µM]
COC(=O)c1ccc(NC(=O)c2ccc(CN3CCOCC3)cc2)cc1 -20.5%
Nc1ccn([C@@H]2O[C@H](C(=O)NCc3ccc4c(c3)OCO4)[C@@H](O)[C@H]2O)c(=O)n1 14.6%
CC(C)CC#Cc1ccc2c(c1)O[C@@H](CN(C)S(=O)(=O)c1ccc(F)cc1)[C@H](C)CN([C@@H](C)CO)S2(=O)=O -29.4%
Cc1cc2ncn(S(=O)(=O)N3CCCCC3)c2cc1C 1.39%
CCN1CCN(S(=O)(=O)c2ccc(Cl)c(C(=O)Nc3ccccc3N3CCCC3)c2)CC1 21.8%

From PubChem BioAssay AID652058 (Broad Institute, 2013)
